# Assay outcomes as filed in PubChem BioAssay.
# ALOX12 inh: Primary qHTS assay for inhibitors of human arachidonate 12S-lipoxygenase (ALOX12): Round 2; Polyunsaturated fatty acid lipoxygenase ALOX12 (Homo sapiens), P18054; 580,000 compounds, 1.1% hits; Potency, µM (titrated, usually from 108 µM), for inactives: at the top dose activity change, negative = inhibition, actives largely listed as inhibitors; purified 12hLO, xylenol orange hydroperoxide absorbance; also: potency is read from the fitted curve at half-maximal effect; % is scaled to controls: 0 for no effect and ±100 for the full control effect
#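 Purified human 12hLO at 150 nM in 25 mM Hepes, 0.01% Triton X-100, pH 7.0, preincubated 15 min at room temperature with compound. Reaction started with 40 uM arachidonic acid, 30 min at room temperature. Hydroperoxide measured by Fe-xylenol orange, 573/405 nm absorbance ratio.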
# Vif-APOBEC3G blk: qHTS for Inhibitors of Vif-A3G Interactions: qHTS; Potency, µM (doses to about 46.1 µM), inactives show top-dose activity, negative = active, most hits filed as inhibitors; 410,000 compounds, 0.076% hits; HeLa A3G-eYFP + Vif (tagged APOBEC3G with the HIV-1 protein that degrades it), YFP fluorescence, overnight; also: potency is read from the fitted curve at half-maximal effect; % is scaled to controls: 0 for no effect and ±100 for the full control effect; nearly all actives have a fitted effect of over 60% in size
#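 Read-out is eYFP fluorescence (Ex 488/Em 500-530) from Vif-expressing HeLa A3G-eYFP cells; more signal means A3G escaped Vif-mediated degradation. Cells plated overnight, compound pinned in, incubated overnight at 37 deg C.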
# Glioma ERSR ind: qHTS for Inducers of the Endoplasmic Reticulum Stress Response (ERSR) in Human Glioma: qHTS; U87-MG GRP78 promoter luciferase reporter, 16 h; Potency, µM, for inactives: at the top dose activation, hits mostly activators; 420,000 compounds, 0.02% hits; AID 602332, 2012; also: potency is read from the fitted curve at half-maximal effect; series mostly up to about 76 µM; % of control where 0% means no effect; nearly all actives have a fitted effect of over 35% in size
#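 Stably transfected U87-MG glioma cells carrying a GRP78-based luciferase sensor; 16 h compound incubation. Luminescence end-point read 10 min after Bright-Glo addition at room temperature.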
# TRPML1 blocker: qHTS for Inhibitors of the Human Mucolipin Transient Receptor Potential 1 (TRPML1); activity change, negative = inhibition, % (no concentration beside the values); 390,000 compounds, 0.02% hits; TRPML1-inducible cells, Ca2+ dye fluorescence, FDSS; hits give low values; inhibition of EC80 agonist-evoked calcium signal; AID 624415, 2012; Mucolipin-1 (Homo sapiens), Q9GZU1; in the data active = activity change below about -50%; inconclusive = between about -30% and that limit;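 also: stimulus is agonist 54-4 at its EC80 concentration; % is scaled to controls: 0 for no effect and ±100 for the full control effect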
# Target sequence (Q9GZU1 whole entry, looked up): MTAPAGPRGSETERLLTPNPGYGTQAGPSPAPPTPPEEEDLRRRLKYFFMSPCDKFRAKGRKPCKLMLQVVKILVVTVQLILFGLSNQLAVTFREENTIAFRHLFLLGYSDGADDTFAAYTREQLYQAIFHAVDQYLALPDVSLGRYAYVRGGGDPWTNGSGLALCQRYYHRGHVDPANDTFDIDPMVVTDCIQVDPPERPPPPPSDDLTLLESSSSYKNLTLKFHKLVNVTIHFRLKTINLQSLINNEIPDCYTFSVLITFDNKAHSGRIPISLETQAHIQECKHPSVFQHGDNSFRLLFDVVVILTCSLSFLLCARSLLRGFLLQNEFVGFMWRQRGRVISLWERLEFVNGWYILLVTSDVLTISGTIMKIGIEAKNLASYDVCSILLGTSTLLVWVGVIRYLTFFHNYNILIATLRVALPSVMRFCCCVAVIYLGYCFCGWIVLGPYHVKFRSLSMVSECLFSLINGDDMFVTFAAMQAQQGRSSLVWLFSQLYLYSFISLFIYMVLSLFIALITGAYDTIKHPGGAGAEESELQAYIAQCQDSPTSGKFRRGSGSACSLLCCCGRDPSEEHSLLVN
#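 Tet-induced TRPML1-DL cells loaded with Ca8 no-wash calcium dye were read kinetically on FDSS. Compound addition was followed by EC80 agonist 54-4 (4 uM final); inhibition was read over 110 s.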
# TRPML1 agonist: qHTS for Agonists of the Human Mucolipin Transient Receptor Potential 1 (TRPML1); Mucolipin-1 (Homo sapiens), Q9GZU1; TRPML1-expressing cells, Ca2+ dye fluorescence, FDSS; activation, % (test concentration not listed); 410,000 compounds, 0.12% hits; in the data active = activation above about 50%; inconclusive = mostly about 30% to 49%; also: 0% is about no effect
#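 Tet-induced TRPML1-DL cells, 1,500 per well, cultured overnight, were loaded with a no-wash Ca2+ dye for 45–90 min. Calcium fluorescence was recorded on the FDSS for 110 s after compound addition, before the EC80 agonist (4 uM 54-4) was added.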
# Vif-APOBEC3F blk: qHTS for Inhibitors of Vif-A3F Interactions: qHTS; HeLa A3F-eYFP + Vif (tagged APOBEC3F with the HIV-1 protein that degrades it), YFP fluorescence increase; Potency, µM (series often up to 46.1 µM), inactives show top-dose activity, negative = active; 390,000 compounds, 0.2% hits; AID 602313, 2012; also: potency is read from the fitted curve at half-maximal effect; % of control where 0% means no effect; nearly all actives have a fitted effect of over 65% in size
#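 Fluorescence increase (Ex 488/Em 500-530) after overnight compound treatment at 37 deg C flags inhibition of Vif-driven A3F-eYFP loss in stable HeLa A3F-eYFP/Vif cells seeded overnight beforehand.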
# An asterisk follows results filed as active; i = inactive; ? = inconclusive; nt = not tested or not shown; ! = not confirmed by another sample. Most compounds without a hit are left out; they make up all but 1.3% or so of the library. Unless noted, calls follow the shape of the dose curve; as a rule, active = well fitted curve in the direction sought with a large enough effect; inconclusive = small, poorly fitted or top-dose-only effect, or another doubt; inactive = no such curve, though single readings can be large; an effect the other way counts as inactive or inconclusive.
SMILES,ALOX12 inh,Vif-APOBEC3G blk,Glioma ERSR ind,TRPML1 blocker,TRPML1 agonist,Vif-APOBEC3F blk
CC(C)c1ccc(CNC(=O)Nc2ccccc2Cl)cc1,11%,nt,nt,nt,nt,nt
CC(C(=O)c1ccccc1)C1(O)C(=O)Nc2ccc(Br)cc21 (stereo not drawn),-1%,nt,nt,nt,nt,nt
O=C(/C=C/c1ccccc1)C1=C(O)C(=O)N(CCO)C1c1ccccc1[N+](=O)[O-] (stereo not drawn),?,-1%,-6%,21,0,-16%
COc1cc(/C=C(/C#N)C(=O)Nc2cccc3ncccc23)cc(OC)c1OC,16µM*,nt,nt,nt,nt,nt
COc1ccc(C2/C(=C(\O)c3ccc(C)cc3)C(=O)C(=O)N2CCCO)cc1 (stereo not drawn),0.56µM*,nt,nt,nt,nt,nt
COc1cccc(NC(=S)NCCC(c2ccccc2)c2ccccc2)c1,?,-11%,-3%,-11,6,-5%
CN1CC(=O)N(C2CCNCC2)Cc2c1ncnc2N(C)Cc1ccc(F)cc1,8.9µM*,nt,nt,nt,nt,nt
Cc1ccc(S(=O)(=O)C(C#N)c2nc3ccccc3nc2N2CCN(C)CC2)cc1 (stereo not drawn),?,0%,-2%,-14,1,-12%
CC(C)NC(=O)c1sc2nc(-c3cccs3)cc(-c3cccs3)c2c1N,-9%,-7%,4%,-12,-1,?
CCCc1nn2c(=O)cc(COC(=O)c3ccc(NC(=O)c4cccs4)cc3)nc2s1,-22%,5%,-2%,-18,1,4%
COc1cccc(F)c1-c1ccc(COc2ccc3c(cnn3CCC(=O)O)c2)cc1,22µM*,nt,nt,nt,nt,nt
O=C(Nc1nc(-c2ccccc2Cl)cs1)c1ccc(Cl)c(N2CCCC2=O)c1,6%,nt,nt,nt,nt,nt
CCOC(=O)c1c(NC(=O)C2=C(C)NC(=S)NC2c2ccc(F)cc2F)sc(C)c1C (stereo not drawn),40µM*,1%,-2%,-10,-1,0%
CC1=CC(=O)C=CC1=Nc1ccc(N(C)C)cc1,7.9µM*,4%,-8%,nt,-1,nt
Cc1ccc(-n2c(=S)[nH]c3sc4c(c3c2=O)CCc2ccccc2-4)cc1,?,-5%,-3%,-21,1,1%
CCNC(=S)N1CCC(C(O)(c2ccccc2)c2ccccc2)CC1,-3%,11%,-6%,11,1,13%
CCS(=O)(=O)N1CCC(NC(=O)c2ccccc2C(=O)c2ccc(Cl)cc2)CC1,1%,nt,nt,nt,nt,nt
CN1CCc2cc(NC(=O)Nc3cccnc3)ccc21,nt,nt,-3%,nt,nt,nt
COc1ccc(N2CSC3=C(C#N)C(c4cccc(OC)c4OC)CC(=O)N3C2)cc1 (stereo not drawn),11µM*,-7%,4%,0,0,-6%
Oc1c(I)cc(I)c2cccnc12,32µM*!,1%,-3%,-14,-1,-2%
Cc1nc2sc3c(O)cc(=O)[nH]c3c2c(C)c1C,3%,-4%,?,-10,-1,-4%
COc1ccc(C2CC(=O)N3CN(C4CCCCC4)CSC3=C2C#N)c(OC)c1 (stereo not drawn),40µM*,-3%,-1%,24,-1,0%
N#CC1=C(S)N(c2ccc(F)cc2)C2(CCCCC2)NC1=O,?,9%,-2%,18,1,11µM*
Cc1c(C(C)(C)C)sc(=N)n1C,45µM*,nt,nt,nt,nt,nt
COc1cccc(Nc2nc(-c3ccc(S(=O)(=O)N4CCOCC4)cc3)cs2)c1,27%,nt,nt,nt,nt,nt
SMILES,ALOX12 inh,Vif-APOBEC3G blk,Glioma ERSR ind,TRPML1 blocker,TRPML1 agonist,Vif-APOBEC3F blk
Oc1c(Br)cc(/C=N/n2c(-c3ccccc3)n[nH]c2=S)cc1Br,22µM*,-18%,-4%,40,1,-8%
CCN1C(=O)[C@H]2[C@@H](c3ccc(-c4ccc(Cl)c(Cl)c4)cc3)N[C@@](C)(C(=O)OC)[C@H]2C1=O,40µM*,-7%,-2%,-10,0,2%
CCN(CC)S(=O)(=O)c1ccc(Oc2cccc(C)c2)c(NC(=O)c2ccccn2)c1,-10%,nt,nt,nt,nt,nt
Cc1ccccc1-c1nnc2sc(NC(=O)c3ccc(F)cc3)nn12,32µM*,nt,nt,nt,nt,nt
Cc1cccc(CN2CCN(C3CN(Cc4cn(Cc5cccc(C(F)(F)F)c5)nn4)S(=O)(=O)C3)CC2)c1 (stereo not drawn),13µM*,nt,nt,nt,-1,nt
Cc1ccc(O)c(C(=O)c2cc(C#N)c(=O)n(-c3c(C)n(C)n(-c4ccccc4)c3=O)c2)c1,0%,-18%,2%,6,0,?
Cc1noc(C)c1-c1nc(N2CCN(C)CC2)c2ccccc2n1,18µM*,nt,-3%,nt,nt,nt
Cc1noc(N)c1C(=O)OCc1csc(-c2ccc(F)cc2)n1,-9%,nt,nt,nt,nt,nt
Cc1cccc(OCc2n[nH]c(=S)n2-c2ccccc2)c1,35µM*,0%,0%,-3,0,2%
Cc1ccc(NC(=S)NC(=O)C2CCCC2)c(Br)c1,35µM*,-2%,4%,-9,2,7%
O=C(Cc1cc(Cl)c2c(c1)OCCO2)NC1CCN(CC2CCCCC2)CC1,-27%,nt,nt,nt,nt,nt
Cc1ccc2nc(C)c(C(=O)N3CCC(C)CC3)cc2c1,4%,nt,nt,nt,nt,nt
COc1ccc2c(=O)c3ccccc3oc2c1,30%,3%,6%,32,0,-5%
CCc1ccccc1NC(=O)c1cc(C2CC2)nc2ccccc12,-5%,nt,nt,nt,nt,nt
NCCC(=O)Nc1ccccc1,-5%,nt,nt,nt,nt,nt
Cn1nnc(NC(=S)NC(=O)c2cc3ccccc3o2)n1,2.5µM*,0%,-3%,-4,1,?
O=C(NC1CC1)c1cccc2c1C(=O)c1ccc(N3CCC(Cc4ccccc4)CC3)cc1S2(=O)=O,-7%,?,-2%,0,?,22µM*
C/C=C/C[N+](C)(C/C=C/C)CC(=O)C(C)(C)C,-1%,nt,nt,nt,nt,nt
COc1cc(C(=O)NC2CCCc3ccccc32)ccc1C (stereo not drawn),0%,nt,nt,nt,nt,nt
CC(Nc1oc(-c2ccc(COc3ccccc3)o2)nc1C#N)c1ccccc1 (stereo not drawn),?,-15%,-4%,16,1,10µM*
CN(Cc1ccccc1)C(=O)C1CCN(S(C)(=O)=O)CC1,19%,-9%,-1%,-7,1,-16%
COC(=O)CN1C(=O)N/C(=C/c2ccc(C)o2)C1=O,?,0%,4%,15,2,-17%
CCOc1ccc(-c2cc(C(F)(F)F)c(C#N)c(SCC(=O)Nc3ccccc3)n2)cc1,4%,13µM*,-3%,1,7,?
Fc1ccc(N/N=C2/CCSc3sccc32)c(F)c1,35µM*,-1%,2%,11,0,-5%
COc1ccccc1C1CCN(Cc2ccccc2)CC1,-2%,-1%,-4%,23,0,-3%
CC(CCc1ccccc1)NC(=O)c1cc(=O)[nH]c2ccccc12 (stereo not drawn),9%,nt,nt,nt,nt,nt
CN1CCN(c2ccnc(-c3cccnc3)n2)CC1,-14%,nt,-3%,nt,nt,nt
